Data reported in PubChem BioAssay AID651939 (The Scripps Research Institute Molecular Screening Center, 2012).
This is one part of the list. A number with no mark means an inactive call. Activity calls are given as the source filed them. Rule as the data show it: active = IC50 below about 9 µM; inactive = the rest.

Experiment: compound binding to PG126 antibody – biochemical, TR-FRET, distinct HIV envelope site, counter-screen for PG9 antibody binder project, dose response (AID 651939)
Conditions: TR-FRET binding to antibody PG126, counterscreen

| Structure (SMILES) | IC50 |
| --- | --- |
| S=c1[nH]c2ccccc2c2ccccc12 | 60.4 µM |
| O=C(Nc1nnc(-c2ccccc2F)s1)c1ccccc1F | 17.9 µM |
| COc1ccc(-c2c(C)nn3c(N4CCC(C(=O)N5CCCCC5)CC4)cc(C)nc23)cc1OC | > 67 µM |
| O=C(Oc1ccccc1)Oc1ccc2c(c1)oc(=O)c1ccccc12 | 4.13 µM (active) |
| COC(=O)C1=C(C)N(Cc2ccccc2C(F)(F)F)C(=NCc2ccc(OC)cc2)NC1c1cccc(C(F)(F)F)c1 (configuration not stated) | > 67 µM |
| Cc1cccc(Nc2nc3c(S(=O)(=O)c4ccccc4)nnn3c3ccccc23)c1C | 3.75 µM (active) |
| CC1(C)Cc2ccccc2-c2[nH]c(=S)[nH]c(=O)c21 | 66.1 µM |
